Records with an inconclusive call do not appear. A call without a number means that no potency is given here. Active and inactive are the calls of the source. Calls follow the shape of the dose curve; as a rule, active = well fitted inhibition curve with a large enough effect in the repeat runs; inconclusive = weak or mixed curves; inactive = no such curve, though single readings can be large or run the other way.
Potency is read from the fitted curve at half-maximal effect.

Cytochrome P450 3A4 (Homo sapiens), sequence (P08684 whole entry, looked up): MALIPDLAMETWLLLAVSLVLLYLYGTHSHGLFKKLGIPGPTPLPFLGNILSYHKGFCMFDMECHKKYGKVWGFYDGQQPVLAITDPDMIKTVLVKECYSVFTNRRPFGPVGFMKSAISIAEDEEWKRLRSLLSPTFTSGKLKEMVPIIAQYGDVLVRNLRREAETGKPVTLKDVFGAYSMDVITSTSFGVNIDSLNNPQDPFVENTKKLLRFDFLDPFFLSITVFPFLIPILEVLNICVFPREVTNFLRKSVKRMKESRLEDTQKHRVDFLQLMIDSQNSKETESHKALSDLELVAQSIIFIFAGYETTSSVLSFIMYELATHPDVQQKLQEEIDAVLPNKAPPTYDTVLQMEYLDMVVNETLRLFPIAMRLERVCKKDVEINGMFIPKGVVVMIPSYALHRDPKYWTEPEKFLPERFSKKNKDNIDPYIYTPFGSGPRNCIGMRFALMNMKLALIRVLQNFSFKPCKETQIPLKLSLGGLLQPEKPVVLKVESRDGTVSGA

The assay concerns the target Cytochrome P450 3A4 (Homo sapiens) (UniProt P08684). Put plainly: Cytochrome P450 Family 3 Subfamily A Member 4 (CYP3A4) small molecule antagonists: luciferase reporter qHTS assay (AID 1671201). Also: nearly all actives have a fitted effect of over 50% in size. The following applies: P450-Glo CYP3A4 enzyme, luciferin luminescence, 1 h; series mostly up to 115 µM. The method, boiled down: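 CYP3A4 activity was followed with a P450-Glo proluciferin substrate. Test compounds in DMSO were preincubated 10 min; NADPH regeneration then ran 1 h, and light output was read 20 min after detection reagent.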
In general terms: Reporter assays use an easily measured gene product as a stand-in for the process of interest.
Turning to `OC1CCC(C2CCCCC2)CC1` (configuration not stated), the Potency result is “inactive”.
On to `CC[N+](CC)(CC)CCOc1ccc(/C=C/c2ccccc2)cc1`, for which the Potency entry is “inactive”.
The same measure, in the same setting: as for `CC(C)(c1cc(Br)c(OCC(Br)CBr)c(Br)c1)c1cc(Br)c(OCC(Br)CBr)c(Br)c1` (configuration not stated), the entry is “inactive”.
Same read-out and setting: as for `CC(C)CCCCCOC(=O)CCS`, the entry is “inactive”.
For the molecule `ClCCl`, the Potency result is “inactive”.
`O=C1C(c2[nH]c3ccc(S(=O)(=O)O)cc3c2O)=Nc2ccc(S(=O)(=O)O)cc21`: the Potency result was “inactive”.
For the molecule `C=Cc1ccccc1C=C`, the Potency entry is “inactive”.
As for `COc1ccc(-c2coc3cc(O)ccc3c2=O)cc1`, the Potency entry was “inactive”.
With `Cc1c(C)c2c(c(C)c1O)CC[C@@](C)(CCC[C@H](C)CCC[C@H](C)CCCC(C)C)O2`, the Potency entry was “inactive”.
Take `CC(C)(C)CC(C)(C)c1ccc(Nc2ccc(C(C)(C)CC(C)(C)C)cc2)cc1`: the activity change, negative = inhibition was -20% [at 10.5 µM] (inactive).
As to `CCc1oc2ccccc2c1C(=O)c1cc(I)c(O)c(I)c1`, the Potency result was “inactive”.
Consider `O=C(O)O`, for which the activity change, negative = inhibition is 0.224% [at 10.5 µM] (inactive).
As for `O[C@@H]([C@H](O)[C@H](O)CBr)[C@H](O)CBr`, the Potency entry is “inactive”.
On the same count and under the same terms, as for `COCCOc1cc2cc(C(=O)NC3CCN(C(C)C)CC3)n(CC(=O)Nc3ccc(Cl)cn3)c2cn1`, the entry is “inactive”; as for `O=[N+]([O-])c1ccc(F)c(Cl)c1`, “inactive”; as for `O=c1[nH]c2ccccc2n1CCCN1CCN(C(c2ccccc2)c2ccccc2)CC1`, “inactive”.
As for `CCOC(=O)NNc1ccc(N(CC)CC(C)O)nn1` (configuration not stated), the Potency result is “inactive”.
On to `Cc1cc(=O)oc2cc(O)cc(O)c12`, for which the Potency was 20.1 µM (active).
Still for that read-out and setting: as for `CCN(CC)C(=O)c1cc(S(=O)(=O)Cc2ccccc2)c(N2CCC(c3ccccc3)CC2)cc1N(CC)CCN(C)C`, the figure is 0.125 µM (active).
Regarding `CCCCOC(=O)CC`, the Potency result was “inactive”.
As for `CC(CCc1ccccc1)NCC(O)c1ccc(O)c(C(N)=O)c1` (configuration not stated), the Potency result is “inactive”.
`Cc1ccc(C)cc1`: the Potency entry was “inactive”.

(Values after PubChem BioAssay (Tox21).)
